INHIBITION data for 29 molecules are collected here from ChEMBL document CHEMBL4513216, “Probing the Open Global Health Chemical Diversity Library for Multistage-Active Starting Points for Next-Generation Antimalarials” (ACS Infect Dis, 2020).

Out of some 69,000 compounds screened, about 8,600 (12%) showed an effect of 50% or more. What follows is part of a selection rich in strong results, with near analogues and random picks from the rest.

This experiment relates to Plasmodium berghei. Description: Screen against P. berghei liver stage (PbLuc), transformed with Luciferase, at 10uM. The format is functional, HepG2. Conditions: tested at 10 uM.
For the molecule `CCN1C(=O)CCCC12CCCN(C(=O)c1cnccn1)C2` (centres undefined), the INHIBITION is reported as 27.4%.
`COc1cc(CCC(=O)N2CCC(c3cncc(C)n3)CC2)on1`: the INHIBITION is 14.85%.
Take `CC(C(=O)N1CCN(c2ccc(F)cc2)CC1)n1cc(Br)cn1` (centres undefined): the INHIBITION is given as 6.83%.
As to `Cc1ccc(C(=O)N2CCCC2c2nnc3n2CCCCC3)o1` (centres undefined), the INHIBITION is 8.47%.
Take `CS(=O)(=O)NCC1CCCN(C(=O)Nc2cccnc2N2CCCC2)C1` (centres undefined): the INHIBITION is -8.69%.
For the molecule `COCCCNC(=O)Nc1cccc2c1CCN(S(C)(=O)=O)C2`, the INHIBITION is recorded as 17.5%.
As for `CN(C)CCNC(=O)c1noc2c1CN(C(=O)N(C)C)CC2`, the INHIBITION was 28.2%.
Turning to `CC(=O)N(C)Cc1cccc(NC(=O)N(C)CCc2cccs2)c1`, the INHIBITION is given as -6.34%.
In the case of `c1ccc(Oc2nccnc2C2CCN(C3CCOCC3)CC2)cc1`, the INHIBITION is -38.3%.
Take `Cc1cc(NCc2cc(C)oc2C(F)(F)F)n2nc(C)cc2n1`: the INHIBITION worked out at 79.2%.
Consider `CC(O)c1cccc(Nc2nc(NCCO)c3ccccc3n2)c1` (centres undefined), for which the INHIBITION is given as 44.9%.
`Cn1ccc2cc(CC3COCCN(C(=O)c4cccnc4)C3)ccc21` (centres undefined): the INHIBITION is given as 29.61%.
Consider `CS(=O)(=O)NCCCNc1ccc(C(F)(F)F)cc1C#N`, for which the INHIBITION was found to be 72.6%.
Turning to `CNCC(=O)Nc1cccc(-c2cnc(NCCO)nc2)c1`, the INHIBITION was determined as 23.4%.
`Cn1cc(C(=O)NCc2ccc(N3CCCC3)nc2)ccc1=O`: the INHIBITION came out at 35.9%.
With `Cc1cc(N(C)CCOc2ccccc2F)nc(N)n1`, the INHIBITION turned out to be 65.7%.
Consider `CCCc1cc(CNc2cc(CCC)nc3ccnn23)on1`, for which the INHIBITION is 53.5%.
On to `CN(C)CC(=O)N1CCC2(CCc3ccc(-c4ccncc4)cc32)CC1`, for which the INHIBITION is on record as 21.6%.
As for `O=C1CCC[C@]2(CN(S(=O)(=O)C3CCCCC3)C[C@H]2c2cccnc2)N1`, the figure is -11.4%; as for `OCC1CCCCN1c1ccc(-c2nc(-c3ccccc3F)no2)cn1` (centres undefined), 91.8%; as for `Cc1csc(C(=O)N2CCC(S(C)(=O)=O)CC2)c1`, 43.7%.
For the molecule `CC(C)N1CCC2(CC1)C[C@@H](O)[C@H](c1ccccc1)NC2=O`, the INHIBITION was 40%.
`CN1CCCN(C(=O)c2ccn3ccnc3c2)CC1`: the INHIBITION worked out at -60.7%.
Consider `COCc1csc(NC(=O)N2CCC(Cc3cnn(C)c3)C2)n1` (centres undefined), for which the INHIBITION is recorded as -27.8%.
As for `CC(C)c1nc(CN(C)C2CCN(CCn3cc(C#N)cn3)C2)no1` (centres undefined), the figure is 29.2%.
On to `Cc1cc(C)n(C2CN(CCC(N)=O)C2)n1`, for which the INHIBITION came out at -4.96%.
Consider `CCS(=O)(=O)N[C@H]1CN(CC(C)(C)N2CCOCC2)C[C@@H]1C1CC1`, for which the INHIBITION was found to be 18.5%.
Take `Brc1ccc(-c2nnc(CN(Cc3cccs3)CC3CCCO3)o2)s1` (centres undefined): the INHIBITION worked out at 90.2%.
For the molecule `c1ccc(COC[C@@]23CCC[C@@H]2CN(Cc2ccccn2)C3)nc1`, the INHIBITION is listed as -7.94%.
